# What was measured:
# Assay in all cases: DAPPL (digital affinity profiling via proximity ligation, sequencing); 10 mM Tris-HCl pH 7.5, 50 mM NaCl, 1 mM DTT, 4% glycerol, room temperature, 30 min; GST-TFs on glutathione beads, 16-mer random dsDNA library, 0.1% formaldehyde crosslink after washing; high values mean tight binding
# Details in all cases: protein: recombinant; tags: N-terminal GST; dsDNA, one strand shown
# [1] = target: T1, ERF (Homo sapiens, UniProt P50548 1-548)
# T1 sequence: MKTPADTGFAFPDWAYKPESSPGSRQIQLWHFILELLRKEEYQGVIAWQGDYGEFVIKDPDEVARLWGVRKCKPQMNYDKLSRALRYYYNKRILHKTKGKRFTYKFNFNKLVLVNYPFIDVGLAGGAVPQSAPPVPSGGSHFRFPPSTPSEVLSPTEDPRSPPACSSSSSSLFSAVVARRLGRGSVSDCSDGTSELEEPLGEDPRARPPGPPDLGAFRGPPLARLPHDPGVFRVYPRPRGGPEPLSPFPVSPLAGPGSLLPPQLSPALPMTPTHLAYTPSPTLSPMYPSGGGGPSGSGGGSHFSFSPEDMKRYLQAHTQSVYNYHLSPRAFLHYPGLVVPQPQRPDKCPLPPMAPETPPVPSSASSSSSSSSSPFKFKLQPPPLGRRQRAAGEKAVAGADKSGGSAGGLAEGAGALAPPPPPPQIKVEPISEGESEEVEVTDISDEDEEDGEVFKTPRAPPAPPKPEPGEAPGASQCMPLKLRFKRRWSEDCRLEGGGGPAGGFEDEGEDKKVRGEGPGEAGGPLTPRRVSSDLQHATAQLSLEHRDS
# Procedure, shortened: (§1)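 Pools were built from human transcription factors expressed in yeast as GST fusions, captured on glutathione beads and DNA-barcoded, along with a tag-only sample. Incubation with 200 nmole of a 16-mer random double-stranded DNA library lasted 30 min at room temperature in Tris/NaCl/DTT/glycerol buffer, and was followed by washing, 0.1% formaldehyde crosslinking, proximity ligation, PCR amplification and Illumina NextSeq500 sequencing. Binding signal is the quotient of each hexamer's read frequency for a factor and its frequency for the tag-only sample.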
# [2] = target: T2, ETV3L (Homo sapiens, UniProt Q6ZN32 1-361)
# T2 sequence: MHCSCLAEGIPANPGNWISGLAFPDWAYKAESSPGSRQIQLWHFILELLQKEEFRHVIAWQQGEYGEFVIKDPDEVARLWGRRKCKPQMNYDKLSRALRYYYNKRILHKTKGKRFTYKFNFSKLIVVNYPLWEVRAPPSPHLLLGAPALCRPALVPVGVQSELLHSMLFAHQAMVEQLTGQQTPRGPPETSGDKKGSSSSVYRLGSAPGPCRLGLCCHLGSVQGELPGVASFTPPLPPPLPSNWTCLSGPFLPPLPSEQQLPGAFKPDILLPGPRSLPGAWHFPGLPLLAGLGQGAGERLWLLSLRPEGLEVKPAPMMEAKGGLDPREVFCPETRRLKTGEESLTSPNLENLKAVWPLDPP
# Procedure, shortened: as §1
# [3] = target: T3, ETS2 (Homo sapiens, UniProt P15036 1-469)
# T3 sequence: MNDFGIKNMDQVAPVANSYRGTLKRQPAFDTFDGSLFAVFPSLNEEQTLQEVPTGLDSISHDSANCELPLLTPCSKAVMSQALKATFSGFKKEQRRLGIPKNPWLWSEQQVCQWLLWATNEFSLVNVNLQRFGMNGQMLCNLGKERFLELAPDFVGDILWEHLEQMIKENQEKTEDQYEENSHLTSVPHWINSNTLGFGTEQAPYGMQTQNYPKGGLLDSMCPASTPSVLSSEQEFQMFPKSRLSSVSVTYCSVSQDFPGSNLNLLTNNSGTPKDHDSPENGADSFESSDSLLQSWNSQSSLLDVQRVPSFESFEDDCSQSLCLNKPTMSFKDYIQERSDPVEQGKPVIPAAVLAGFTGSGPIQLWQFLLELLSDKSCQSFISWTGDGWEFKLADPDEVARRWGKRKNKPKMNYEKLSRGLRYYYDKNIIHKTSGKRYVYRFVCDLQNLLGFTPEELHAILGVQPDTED
# Procedure, shortened: as §1
# [4] = target: T4, SPDEF (Homo sapiens, UniProt O95238 1-335)
# T4 sequence: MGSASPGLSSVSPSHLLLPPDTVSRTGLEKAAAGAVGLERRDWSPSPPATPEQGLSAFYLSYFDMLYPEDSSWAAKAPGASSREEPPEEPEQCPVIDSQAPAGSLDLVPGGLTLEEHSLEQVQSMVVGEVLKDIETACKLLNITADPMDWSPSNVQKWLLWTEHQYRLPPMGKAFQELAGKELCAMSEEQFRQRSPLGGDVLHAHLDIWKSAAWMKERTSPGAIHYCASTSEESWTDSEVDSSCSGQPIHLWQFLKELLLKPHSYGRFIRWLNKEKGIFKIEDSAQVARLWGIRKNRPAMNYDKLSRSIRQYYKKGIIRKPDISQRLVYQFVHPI
# Procedure, shortened: as §1
# [5] = target: T5, ETV7 (Homo sapiens, UniProt Q9Y603 1-341)
# T5 sequence: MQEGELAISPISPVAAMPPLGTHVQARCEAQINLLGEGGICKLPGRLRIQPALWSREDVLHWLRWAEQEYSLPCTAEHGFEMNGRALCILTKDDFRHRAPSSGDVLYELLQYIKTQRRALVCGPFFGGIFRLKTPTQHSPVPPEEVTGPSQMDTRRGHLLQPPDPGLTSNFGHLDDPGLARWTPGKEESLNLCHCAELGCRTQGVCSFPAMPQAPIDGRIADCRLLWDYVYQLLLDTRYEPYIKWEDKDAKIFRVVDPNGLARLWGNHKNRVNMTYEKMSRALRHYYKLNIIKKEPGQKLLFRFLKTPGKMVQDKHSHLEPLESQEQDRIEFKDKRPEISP
# Procedure, shortened: as §1
# [6] = target: T6, ELF5 (Homo sapiens, UniProt Q9UKW6-2 1-255)
# T6 sequence: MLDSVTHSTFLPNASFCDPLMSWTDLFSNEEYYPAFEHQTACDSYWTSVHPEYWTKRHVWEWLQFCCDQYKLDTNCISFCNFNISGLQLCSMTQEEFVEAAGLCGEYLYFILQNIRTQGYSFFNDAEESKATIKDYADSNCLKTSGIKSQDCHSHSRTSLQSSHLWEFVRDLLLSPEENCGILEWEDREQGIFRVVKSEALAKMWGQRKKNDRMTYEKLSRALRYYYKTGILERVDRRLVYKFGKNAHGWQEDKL
# Procedure, shortened: as §1
# [7] = target: T7, ETV3 (Homo sapiens, UniProt P41162-2 1-143)
# T7 sequence: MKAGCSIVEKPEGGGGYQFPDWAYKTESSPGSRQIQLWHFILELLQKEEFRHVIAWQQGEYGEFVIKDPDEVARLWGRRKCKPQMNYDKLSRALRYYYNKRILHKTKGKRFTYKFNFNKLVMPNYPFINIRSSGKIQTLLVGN
# Procedure, shortened: as §1
# [8] = target: ETV6 (Homo sapiens, UniProt P41212 1-452)
# Procedure, shortened: as §1
# Chain of ETV6 (P41212 whole entry): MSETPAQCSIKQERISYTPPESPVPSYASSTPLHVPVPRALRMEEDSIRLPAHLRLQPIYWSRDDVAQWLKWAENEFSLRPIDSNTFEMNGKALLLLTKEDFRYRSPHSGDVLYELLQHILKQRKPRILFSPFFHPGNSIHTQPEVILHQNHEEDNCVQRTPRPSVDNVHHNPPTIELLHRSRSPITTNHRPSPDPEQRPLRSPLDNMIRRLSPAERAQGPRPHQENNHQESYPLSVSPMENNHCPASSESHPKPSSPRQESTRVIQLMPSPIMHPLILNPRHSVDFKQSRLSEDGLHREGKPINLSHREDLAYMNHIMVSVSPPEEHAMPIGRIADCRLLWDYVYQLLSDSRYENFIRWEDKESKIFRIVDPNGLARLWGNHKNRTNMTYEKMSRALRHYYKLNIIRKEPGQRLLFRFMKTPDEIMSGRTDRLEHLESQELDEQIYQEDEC
Sequence,binding signal [1],binding signal [2],binding signal [3],binding signal [4],binding signal [5],binding signal [6],binding signal [7],binding signal [8]
TATTTG,"1.34 fold enrichment (6-mer frequency, TF over GST control)","1.47 fold enrichment (6-mer frequency, TF over GST control)","1.41 fold enrichment (6-mer frequency, TF over GST control)","1.32 fold enrichment (6-mer frequency, TF over GST control)","1.52 fold enrichment (6-mer frequency, TF over GST control)","1.4 fold enrichment (6-mer frequency, TF over GST control)","1.47 fold enrichment (6-mer frequency, TF over GST control)","1.45 fold enrichment (6-mer frequency, TF over GST control)"
TCCCGG,"1.77 fold enrichment (6-mer frequency, TF over GST control)","2.2 fold enrichment (6-mer frequency, TF over GST control)","2.34 fold enrichment (6-mer frequency, TF over GST control)","2.76 fold enrichment (6-mer frequency, TF over GST control)","1.92 fold enrichment (6-mer frequency, TF over GST control)","3.07 fold enrichment (6-mer frequency, TF over GST control)","2.44 fold enrichment (6-mer frequency, TF over GST control)","2.46 fold enrichment (6-mer frequency, TF over GST control)"
ACCTGC,"1.35 fold enrichment (6-mer frequency, TF over GST control)","1.42 fold enrichment (6-mer frequency, TF over GST control)","1.5 fold enrichment (6-mer frequency, TF over GST control)","1.4 fold enrichment (6-mer frequency, TF over GST control)","1.48 fold enrichment (6-mer frequency, TF over GST control)","1.39 fold enrichment (6-mer frequency, TF over GST control)","1.44 fold enrichment (6-mer frequency, TF over GST control)","1.66 fold enrichment (6-mer frequency, TF over GST control)"
CTAACA,"1.29 fold enrichment (6-mer frequency, TF over GST control)","1.22 fold enrichment (6-mer frequency, TF over GST control)","1.21 fold enrichment (6-mer frequency, TF over GST control)","1.29 fold enrichment (6-mer frequency, TF over GST control)","1.16 fold enrichment (6-mer frequency, TF over GST control)","1.15 fold enrichment (6-mer frequency, TF over GST control)","1.14 fold enrichment (6-mer frequency, TF over GST control)","1.18 fold enrichment (6-mer frequency, TF over GST control)"
TATGGC,"1.25 fold enrichment (6-mer frequency, TF over GST control)","1.23 fold enrichment (6-mer frequency, TF over GST control)","1.2 fold enrichment (6-mer frequency, TF over GST control)","1.27 fold enrichment (6-mer frequency, TF over GST control)","1.26 fold enrichment (6-mer frequency, TF over GST control)","1.23 fold enrichment (6-mer frequency, TF over GST control)","1.31 fold enrichment (6-mer frequency, TF over GST control)","1.29 fold enrichment (6-mer frequency, TF over GST control)"
CCGATT,"1.28 fold enrichment (6-mer frequency, TF over GST control)","1.43 fold enrichment (6-mer frequency, TF over GST control)","1.39 fold enrichment (6-mer frequency, TF over GST control)","1.32 fold enrichment (6-mer frequency, TF over GST control)","1.31 fold enrichment (6-mer frequency, TF over GST control)","1.39 fold enrichment (6-mer frequency, TF over GST control)","1.38 fold enrichment (6-mer frequency, TF over GST control)","1.52 fold enrichment (6-mer frequency, TF over GST control)"
GTCTCC,"1.45 fold enrichment (6-mer frequency, TF over GST control)","1.67 fold enrichment (6-mer frequency, TF over GST control)","1.52 fold enrichment (6-mer frequency, TF over GST control)","1.47 fold enrichment (6-mer frequency, TF over GST control)","1.32 fold enrichment (6-mer frequency, TF over GST control)","1.4 fold enrichment (6-mer frequency, TF over GST control)","1.52 fold enrichment (6-mer frequency, TF over GST control)","1.51 fold enrichment (6-mer frequency, TF over GST control)"
TACATA,"1.33 fold enrichment (6-mer frequency, TF over GST control)","1.1 fold enrichment (6-mer frequency, TF over GST control)","1.27 fold enrichment (6-mer frequency, TF over GST control)","1.2 fold enrichment (6-mer frequency, TF over GST control)","1.31 fold enrichment (6-mer frequency, TF over GST control)","1.16 fold enrichment (6-mer frequency, TF over GST control)","1.21 fold enrichment (6-mer frequency, TF over GST control)","1.21 fold enrichment (6-mer frequency, TF over GST control)"
TTATAT,"1.23 fold enrichment (6-mer frequency, TF over GST control)","1.37 fold enrichment (6-mer frequency, TF over GST control)","1.39 fold enrichment (6-mer frequency, TF over GST control)","1.4 fold enrichment (6-mer frequency, TF over GST control)","1.38 fold enrichment (6-mer frequency, TF over GST control)","1.28 fold enrichment (6-mer frequency, TF over GST control)","1.44 fold enrichment (6-mer frequency, TF over GST control)","1.36 fold enrichment (6-mer frequency, TF over GST control)"
AAAATG,"1.21 fold enrichment (6-mer frequency, TF over GST control)","1.24 fold enrichment (6-mer frequency, TF over GST control)","1.21 fold enrichment (6-mer frequency, TF over GST control)","1.08 fold enrichment (6-mer frequency, TF over GST control)","1.28 fold enrichment (6-mer frequency, TF over GST control)","1.24 fold enrichment (6-mer frequency, TF over GST control)","1.2 fold enrichment (6-mer frequency, TF over GST control)","1.24 fold enrichment (6-mer frequency, TF over GST control)"
CATCTA,"1.19 fold enrichment (6-mer frequency, TF over GST control)","1.16 fold enrichment (6-mer frequency, TF over GST control)","1.13 fold enrichment (6-mer frequency, TF over GST control)","1.07 fold enrichment (6-mer frequency, TF over GST control)","1.21 fold enrichment (6-mer frequency, TF over GST control)","1.17 fold enrichment (6-mer frequency, TF over GST control)","1.05 fold enrichment (6-mer frequency, TF over GST control)","1.15 fold enrichment (6-mer frequency, TF over GST control)"
CCACTT,"1.9 fold enrichment (6-mer frequency, TF over GST control)","1.79 fold enrichment (6-mer frequency, TF over GST control)","1.84 fold enrichment (6-mer frequency, TF over GST control)","1.69 fold enrichment (6-mer frequency, TF over GST control)","1.78 fold enrichment (6-mer frequency, TF over GST control)","1.89 fold enrichment (6-mer frequency, TF over GST control)","1.97 fold enrichment (6-mer frequency, TF over GST control)","1.85 fold enrichment (6-mer frequency, TF over GST control)"
ATGACT,"1.36 fold enrichment (6-mer frequency, TF over GST control)","1.47 fold enrichment (6-mer frequency, TF over GST control)","1.42 fold enrichment (6-mer frequency, TF over GST control)","1.29 fold enrichment (6-mer frequency, TF over GST control)","1.38 fold enrichment (6-mer frequency, TF over GST control)","1.32 fold enrichment (6-mer frequency, TF over GST control)","1.27 fold enrichment (6-mer frequency, TF over GST control)","1.3 fold enrichment (6-mer frequency, TF over GST control)"
TTCCAT,"1.24 fold enrichment (6-mer frequency, TF over GST control)","1.29 fold enrichment (6-mer frequency, TF over GST control)","1.25 fold enrichment (6-mer frequency, TF over GST control)","1.2 fold enrichment (6-mer frequency, TF over GST control)","1.27 fold enrichment (6-mer frequency, TF over GST control)","1.26 fold enrichment (6-mer frequency, TF over GST control)","1.32 fold enrichment (6-mer frequency, TF over GST control)","1.4 fold enrichment (6-mer frequency, TF over GST control)"
TCTCAG,"1.26 fold enrichment (6-mer frequency, TF over GST control)","1.26 fold enrichment (6-mer frequency, TF over GST control)","1.37 fold enrichment (6-mer frequency, TF over GST control)","1.33 fold enrichment (6-mer frequency, TF over GST control)","1.26 fold enrichment (6-mer frequency, TF over GST control)","1.31 fold enrichment (6-mer frequency, TF over GST control)","1.43 fold enrichment (6-mer frequency, TF over GST control)","1.34 fold enrichment (6-mer frequency, TF over GST control)"
